According to PubChem BioAssay (NCI):
The panel holds about 83,000 compounds, 20% with a hit somewhere; the sample as a whole holds those more often.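 Cell lines were cultured in 96-well plates, exposed to a single compound concentration, and assessed for percent growth 48 hours later.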 Values without a mark were called inactive. Activity calls are given as the source filed them. Rule for the calls: active = growth percent below 10; inactive = the rest.

Key:
Experiment in all cases: NCI-60 one-dose screen, 48 h (100 = growth as untreated, 0 = no growth, -100 = all killed)
Settings in all cases: 10 µM unless noted
DU-145 prostate = tested on: DU-145 prostate
K-562 leukemia = tested on: K-562 leukemia
MALME-3M melanoma = tested on: MALME-3M melanoma
MDA-MB-231 breast = tested on: MDA-MB-231 breast
RXF 393 renal = tested on: RXF 393 renal
SF-268 CNS = tested on: SF-268 CNS
SF-295 CNS = tested on: SF-295 CNS
SF-539 CNS = tested on: SF-539 CNS
UACC-257 melanoma = tested on: UACC-257 melanoma
M14 melanoma = tested on: M14 melanoma

SMILES	growth (DU-145 prostate)	growth (K-562 leukemia)	growth (MALME-3M melanoma)	growth (MDA-MB-231 breast)	growth (RXF 393 renal)	growth (SF-268 CNS)	growth (SF-295 CNS)	growth (SF-539 CNS)	growth (UACC-257 melanoma)	growth (M14 melanoma)
C#CCOc1cc(/C=N/Nc2nc(-c3ccc(OC)cc3)cs2)ccc1O	95.7%	59.1%	86.1%	96.5%	107%	94.3%	84.1%	93%	93.2%	
N#Cc1c(-c2ccc(Cl)cc2)nc(NN=Cc2cccc(Cl)c2)nc1N1CCOCC1	76%	35.1%	131%	90.6%	61.4%	90.3%	102%	79.1%	100%	
O=C1CC2C=CCN2C=C1NC(=O)c1ccccc1 (stereo not given)	103%	92.7%	93.9%	112%	105%	98.7%	98%	107%	99.8%	
COC(=O)[C@H](C)NC(=O)c1ccc(NC(=O)c2[nH]c(C)c(Cl)c2Cl)c(OCCN)c1	104%	66.7%	113%	103%	115%	96.3%	102%	101%	104%	
CCn1c2ccccc2c2cc(C(O)c3cccc4ncccc34)ccc21 (stereo not given)	8.08% (active)	8.65% (active)	57.7%	24.3%	40.6%	28.6%	18.4%	6.53% (active)	70.8%	
COc1ccc(NC(=O)c2sc3nc(C)c(C(=O)c4ccccc4)cc3c2N)cc1	116%	94.2%	102%	98.6%	87.8%	104%	103%	102%	96.9%	
O=C1NCCS(=O)(=O)/C1=C\C=C\c1cccc(C(F)(F)F)c1	29.4%	17.3%	29.9%	49.1%	35.5%	28.6%	82.7%	10.6%	38.6%	
COc1cc(/C=N/NC(=O)c2ccc3nc(-c4ccc(Cl)cc4)[nH]c3c2)cc(OC)c1OC	97.4%	32.7%	28.4%	103%	36.3%	79.7%	44%	43.8%	54.3%	
Cc1ccc(-c2nnc(SCc3nc(N)nc(Nc4ccccc4F)n3)n2-c2ccccc2)cc1	102%	89.9%	117%	91.9%	80.7%	97.3%	94.3%	97%	99.3%	
CN(C)CCOc1ccc(/C(=C(/CCCCCCCCCC[P+](c2ccccc2)(c2ccccc2)c2ccccc2)c2ccccc2)c2ccccc2)cc1	-94.1% (active)	-39.3% (active)	-82.2% (active)	-83.4% (active)	-73.8% (active)	-72.1% (active)	-88.6% (active)	-88.9% (active)	-77.4% (active)	
CC(C)=CC(=O)C1C(=O)c2ccccc2C1=O	104%	74.5%	83.6%	107%	104%	101%	98.3%	104%	107%	94%
O=C(NS(=O)(=O)c1ccccc1)n1cc(-c2ccncc2)c(-c2cc(O)cc(Cl)c2)n1	112%	78%	15.3%	90.4%	112%	108%	110%	86.5%	70.8%	32.1%
O=c1ccc2nc(-c3ccccc3)nn(-c3ccccn3)c-2c1	105%	-24.3% (active)	50.1%	91.1%	26.8%	96.6%	103%	99.5%	72.3%	105%
Cn1ccnc1C(=O)/C=C/c1ccc(CC(=O)Nc2cc(F)c(F)c(F)c2)cc1	3% (active)	12.6%	83.2%	6.11% (active)	-15.6% (active)	15.5%	51.5%	-19.5% (active)	80.2%	62.7%
COc1ccc(NC(=O)CSc2oc(-c3ccccc3)nc2S(=O)(=O)c2ccc(Cl)cc2)c(OC)c1	83.1%	67.4%	57.6%	47.5%	16.3%	47.1%	53.6%	0.354% (active)	40.7%	77.3%
CCOc1ccccc1NC(=O)CCC(=O)OC	107%	108%	72.9%	107%	109%	96.9%	104%	97.4%	123%	100%
Cn1cc(-c2csc(-c3cn(C)c4ccc(F)cc34)n2)c2cnccc21	-6.44% (active)	-60.3% (active)	-92.5% (active)	-33.1% (active)	-85.5% (active)	-60.3% (active)	-81.1% (active)	-92.5% (active)	-73.1% (active)	-80% (active)
Nc1c(C(=O)c2ccc(Cl)cc2)sc(Nc2ccccc2)c1-c1nc2ccccc2s1	25.5%	55.2%	20.7%	18.8%	72.8%	45.5%	-24.4% (active)	43.2%	58.8%	30.6%
Cc1ccc2c(c1)CC(O)CC1C(=O)N(CCO)CC(=O)N21 (stereo not given)	111%	101%	100%	92.4%	90.5%	99.7%	101%	102%	81.1%	103%
OC1CSSC1Cn1cnc2c(Nc3ccc(F)c(Cl)c3)ncnc21 (stereo not given)	85.8%	32.5%	65.1%	84.6%	114%	81.8%	106%	93.2%	82%	-65.9% (active)
CCOC(=O)c1c(C)c2c(n1Cc1ccccc1)CSc1cc(C#N)c(=O)[nH]c1-2	83.9% [100 µM]	75.5% [100 µM]	55% [100 µM]	54.8% [100 µM]	26.6% [100 µM]	67.5% [100 µM]	43.6% [100 µM]	52.6% [100 µM]	121% [100 µM]	90.4% [100 µM]
COc1cc(CNC(=O)CCCC/C=C/C(C)C)ccc1OCc1cn(-c2cccc([N+](=O)[O-])c2)nn1	109%	81.5%	103%	88.4%	92.7%	92.3%	104%	94.4%	94.4%	93.5%
O=C(/C=C/c1ccco1)c1ccc(Nc2ccnc3cc(Cl)ccc23)cc1	90.8%	51.2%	110%	70.2%	-28.3% (active)	105%	72.5%	92.1%	97.8%	83.3%
CN(CCNc1ccc(C(=N)N)cc1)c1ccc(C(=N)N)cc1	66.6%	74.4%	84.7%	91.8%	109%	99.4%	54.3%	101%	55.1%	96.1%
NCCCCCNc1noc(Cc2c[nH]c3cc(Br)ccc23)n1	2.36% (active)	14.3%	13.5%	51.2%	-11.5% (active)	54.1%	7.26% (active)	-23% (active)	54.8%	-26.3% (active)
O=C(CSc1nnc(-c2ccc(Cl)c(Cl)c2)n1-c1ccccc1)Nc1ccc(C(=O)/C=C/c2ccc(Cl)cc2)cc1	98.3%	81.9%	94.6%	86.5%	92.1%	92.2%	98.2%	97.9%	77.3%	82.2%
COc1ccc(/C(C)=C(\c2ccc(Cl)cc2)c2ccc(OCCCN(C)C)cc2)cc1	90.4%	1.91% (active)	64.5%	78.9%	70.1%	77.4%	85.7%	82.5%	89.1%	36.8%
